# Source: PubChem BioAssay
# In the library only some 2.7% were active in any assay of this set; here they are far more common.
# Nrf2 block – Nrf2 pathway inhibition. A549 ARE-Fluc reporter, luciferase luminescence, 18-24 h. 2.1% of 360,000 active. Potency, µM (top dose mostly 46 µM), for inactives: top-dose activity change, negative = inhibition, hits mostly inhibitors; note: potency is the fitted concentration of half-maximal effect; % is set by controls: 0 for no effect and ±100 for the full control effect; nearly all actives have a fitted effect of over 60% in size
#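 Two sequential reads on A549 ARE_Fluc cells exposed to compound for 18-24 h: a CellTiter-Fluor fluorescence read for viability, then a luciferase luminescence read for Nrf2/ARE activity.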
# 12-LOX inh – blocks human arachidonate 12S-lipoxygenase | P18054 | purified 12hLO, xylenol orange hydroperoxide absorbance | Potency, µM (highest dose often 108 µM), inactives show at the top dose activity change, negative = inhibition, actives largely listed as inhibitors | 1.1% of 580,000 active | AID 1671190; note: potency is the fitted concentration of half-maximal effect; % is set by controls: 0 for no effect and ±100 for the full control effect
# Target sequence (P18054 whole entry, looked up): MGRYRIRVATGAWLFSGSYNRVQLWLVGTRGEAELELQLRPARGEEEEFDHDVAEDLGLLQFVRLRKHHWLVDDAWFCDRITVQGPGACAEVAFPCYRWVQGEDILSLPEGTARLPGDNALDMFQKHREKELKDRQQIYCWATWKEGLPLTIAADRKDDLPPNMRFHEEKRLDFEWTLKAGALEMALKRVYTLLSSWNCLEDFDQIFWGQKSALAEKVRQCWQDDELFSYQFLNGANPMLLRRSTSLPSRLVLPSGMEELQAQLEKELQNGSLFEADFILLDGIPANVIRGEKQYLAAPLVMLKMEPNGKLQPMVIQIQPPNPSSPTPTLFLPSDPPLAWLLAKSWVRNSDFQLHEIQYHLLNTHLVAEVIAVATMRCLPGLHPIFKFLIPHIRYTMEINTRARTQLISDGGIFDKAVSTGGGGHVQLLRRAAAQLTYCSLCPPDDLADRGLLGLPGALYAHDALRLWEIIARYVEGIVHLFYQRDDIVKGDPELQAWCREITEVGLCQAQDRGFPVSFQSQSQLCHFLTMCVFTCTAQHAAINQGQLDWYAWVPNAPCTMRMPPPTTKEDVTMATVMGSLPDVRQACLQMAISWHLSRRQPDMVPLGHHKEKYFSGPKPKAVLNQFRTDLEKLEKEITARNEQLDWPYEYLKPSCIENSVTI
#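 Hydroperoxide product was detected by ferrous iron/xylenol orange as the 573 to 405 nm absorbance ratio. Arachidonic acid at 40 uM (final) was turned over for 30 min at room temperature by 150 nM human 12hLO, pH 7.0 Hepes buffer, after 15 min compound preincubation.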
# LDHA inh – inhibitors of human lactate dehydrogenase A; activity change, % (values are at about 110 or 230 µM); purified LDHA, NADH/diaphorase-resazurin fluorescence; stronger effect = lower value; 0.15% of 480,000 active; in the data active = activity change below about -30%; inconclusive = mostly about -25% to -30%;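 note: plate controls were DMSO wells for no effect and wells without enzyme for full effect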
#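 Human LDH5 at 2 nM final in Tris HCl pH 7.4 with 0.06 mM NADH and 0.2 mM pyruvate, reacted 5 minutes at room temperature. Remaining NADH coupled via diaphorase/resazurin; resorufin fluorescence read at 0 and 20 minutes, normalized to enzyme-free and DMSO wells.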
# Nrf2 activator – activates Nrf2 signaling | AREc32 ARE-luciferase reporter (MCF7-derived line), luminescence, 24 h | Potency, µM (doses to about 46.1 µM), for the others: at the highest dose activation, usual class: activators | 0.31% of 410,000 active | AID 624171; note: potency is the fitted concentration of half-maximal effect; % of control where 0% means no effect; nearly all actives have a fitted effect of over 65% in size
#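 Luminescent ARE reporter assay in AREc32_Fluc cells: overnight plating at 37 deg C, 24 hr compound incubation, Steady-Glo added, 30 min RT before reading.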
# ERG Ets-DNA blk – inhibitors of human ERG Ets domain-DNA interaction; 0.028% of 370,000 active; AID 624246; fluorescence polarization, His-ERG Ets domain / labelled DNA; Potency, µM (doses to about 76.9 µM), without a hit: at the highest dose FP activity, negative = inhibition, hits mostly inhibitors; P11308; active = well fitted inhibition curve with a large enough effect in the polarisation, with a control signal flat; inconclusive = small, poorly fitted or top-dose-only effect, or effect the other way, or a change in a side signal; inactive = no such curve, though single readings can be large or run the other way; the % refers to the polarisation;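 note: polarization taken with two DNA probes labelled with fluorescein and Texas red; potency is the fitted concentration of half-maximal effect; % of control where 0% means no effect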
#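 His-tagged ERG Ets domain (1 uM in the protein solution; 300mM KCl, 50mM Tris-HCl, 1mM EDTA, 1mM DTT, pH 7.5) received compound, then a probe mix of 5 nM fluorescein-DNA and 100nM Texas-615-DNA. Fluorescence polarization was read for both dyes.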
# A549 tox – A549 cytotoxicity, counter-screen for Nrf2 inhibitors. AID 504648. Potency, µM (highest dose often 46 µM), for the others: at the top dose activity change, negative = cytotoxicity, most hits filed as inhibitors. 0.16% of 390,000 active. A549 ARE-Fluc cells, CellTiter-Fluor viability, 18-24 h; note: potency is the fitted concentration of half-maximal effect; % is set by controls: 0 for no effect and ±100 for the full control effect
#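 A549 ARE_Fluc cells in 5% FBS OPTI-MEM were exposed to compounds in concentration-response for 18-24 h at 37 deg C. Viability was read by CellTiter-Fluor fluorescence (Ex 405/Em 525) after 30 min, before the luciferase read.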
# * hit, by the source's call; ? = inconclusive; . = not tested or not shown; ! = a repeat was not active; [ ] = another dose, or the depositor's remark. Unless noted, calls come from the whole dose curve; as a rule, active = well fitted curve in the direction sought with a large enough effect; inconclusive = small, poorly fitted or top-dose-only effect, or another doubt; inactive = no such curve, though single readings can be large; an effect the other way counts as inactive or inconclusive.
SMILES,Nrf2 block,12-LOX inh,LDHA inh,Nrf2 activator,ERG Ets-DNA blk,A549 tox
CC(C)c1cccc(O)c(=O)c1,?,14µM*!,9,24%,-6%,-3%
COP(=S)(OC)Oc1ccc(S(=O)(=O)N(C)C)cc1,.,11µM*!,.,.,.,.
CC(C)COc1ccc(Cc2c(O)[nH]c(=S)[nH]c2=O)cc1,-3%,8.9µM*,-5,0%,1%,6%
Cc1cccc(-n2c(O)c(C)c(=O)[nH]c2=S)c1,11%,45µM*,4,-1%,-5%,0%
COc1ccc2c(c1)[nH]c1c(C)nccc12,23µM*,-16%,0,0%,-2%,-7%
C=CCN1CCN(C(=O)Cc2ccc(F)cc2)CC1,.,-1%,-8,.,.,.
Fc1ccc(C[n+]2c(-c3ccccc3)cc(-c3ccccc3)cc2-c2ccccc2)cc1,18µM*,-5%,?,-1%,-2%,?
CCOC(=O)c1ccc(NC(=O)Nc2cc3c(cc2N2CCCCC2)n(CC)c(=O)n3CC)cc1,?,0%,9,5%,1%,-12%
Cc1cc(Br)ccc1N1C(=O)CC(=O)NC1=O,12%,45µM*,-21,0%,3%,2%
Cc1cc[n+](Cc2ccccc2)cc1,18µM*,6%,-12,0%,-6%,-1%
CCCC(C)c1nnc(NC(=O)CCS(=O)(=O)c2ccccc2)s1 (stereo not drawn),1%,?,-7,22µM*,9%,1%
COc1cccc(C(=O)N/N=C(/c2ccccc2)c2ccccn2)c1,10µM*,4%,-6,0%,4%,?
CCOP(=O)(OCC)c1nc(-c2ccc(Cl)cc2)oc1NCc1ccccc1,?,?,2,7%,2%,-20%
COC(=O)C1=C(c2ccc(OC(F)(F)F)cc2)C[C@@H]2CC[C@H]1N2C(=O)NCCOc1ccc(OC)cc1,23µM*,?,1,3%,-23%,-22%
COc1ccc(CCNCc2ccccc2C)cc1,.,-26%,1,.,.,.
CCOc1ccc2nc(N=Nc3c(O)[nH]c(=S)[nH]c3=O)sc2c1,18%,-16%,5,0%,-14%,23µM*
C=C(Cl)CN1CCC(N2CCCCC2)CC1,.,3%,1,.,.,.
Cc1ccc(/C=C2\C(=O)NC(=S)N(c3ccc(F)cc3)C2=O)s1,?,?,0,4%,25%,-4%
COc1cc2c(cc1OCCN(C)C)NC(=O)C21CCN(Cc2ccccc2)CC1,.,40%[176 µM],.,.,.,.
Cc1ccc2[nH]c(C)c(CCN)c2c1,.,?,16,.,.,.
Cc1ccc(C(=O)Nc2cccc3cnccc23)cc1S(=O)(=O)N1CCCCC1,.,-57%,70,.,.,.
Cc1cccc(N2C(=O)/C(=C/N3CCN(C(=O)c4ccco4)CC3)C(=O)NC2=S)c1,9%,?,-3,-1%,11%,-8%
c1ccc(C[n+]2ccccc2)cc1,?,-17%,-7,3%,-1%,1%
Cc1cccc(-n2nnnc2C2(NC(C)C)CCCCC2)c1,.,8%,0,.,.,.
Clc1ccc(Cl)c(-c2ccc(CNC3CN4CCC3CC4)o2)c1 (stereo not drawn),.,8.9µM*,15,.,.,.
SMILES,Nrf2 block,12-LOX inh,LDHA inh,Nrf2 activator,ERG Ets-DNA blk,A549 tox
NCCc1ccc(OC(F)(F)F)cc1,.,?,1,.,.,.
C=CC[C@H](CC(=O)N(CCO)Cc1ccccc1)C(=O)NC[C@H](OC(=O)[C@@H](CC=C)CC(=O)OC(C)(C)C)c1ccccc1,18µM*,-25%,10,-4%,-16%,?
CCCCc1ccc2[nH]c(C)c(CCN)c2c1,.,3.2µM*,0,.,.,.
COc1ccc(/C=C2/C(=O)NC(=S)N(C3CC3)C2=O)cc1CN1C(=O)c2ccccc2C1=O,11%,?,-36*,2%,-6%,2%
CC1=C(C(=O)OC(C)(C)C)C2(C(=O)Nc3ccccc32)C(C(=O)OC(C)C)=C(N)O1 (stereo not drawn),.,?,-13,.,.,.
CCOc1cccc(N2C(=O)/C(=C/c3ccco3)C(=O)NC2=S)c1,1%,11µM*,2,-1%,45%,-15%
CN(C)Cc1cn(C[C@H]2C[C@@H]3CCN2C[C@@H]3C(=O)NC2CC2)nn1,.,3%[176 µM],.,.,.,.
O=C(CNC12CC3CC(CC(C3)C1)C2)c1ccc(Cl)cc1,.,0%,-81*,.,.,.
CNCc1cn(C[C@H]2C[C@@H]3CCN2C[C@@H]3C(=O)NC2CCCCC2)nn1,.,-3%[176 µM],.,.,.,.
C[C@@H](N)[C@@H](O)c1ccccc1,.,0%,.,.,.,.
CCOP(=O)(OCC)C(NC(=O)c1ccccc1)=C(Cl)Cl,22%,1%,3,0%,.,-4%
COc1ccc(N2C(=O)NC(=O)C3(Cc4cc(C)ccc4N(C)C3)C2=O)cc1 (stereo not drawn),.,?,1,.,.,.
CCCc1c(C)nc(N2CCN(CC)CC2)[nH]c1=O,.,-11%,-1,.,.,.
COc1ccc2[nH]c(C)c(CCNCc3cccnc3)c2c1,3%,?,-11,0%,?,0%
COc1ccc(-c2coc3cc(OCC(=O)N4CCN(C)CC4)ccc3c2=O)cc1,.,?,3,.,.,.
CC(O)(CS(=O)(=O)c1ccccc1)C(=O)Nc1ccc(C(F)(F)F)cc1 (stereo not drawn),.,-43%,1,0%,-2%,8%
CCC(CN)c1ccccc1 (stereo not drawn),.,4%,-3,.,.,.
COCC(=O)N1CCC2(CC1)C(=O)Nc1cc(Oc3cccc(N(C)C)c3)c(OC)cc12,.,-2%[176 µM],.,.,.,.
CC(C)(C)c1ccc(-c2cn(C[C@H]3CC4CCN3C[C@@H]4C(=O)NC3CCCCC3)nn2)cc1 (stereo partly drawn),.,82%,.,.,.,.
COC(=O)C1=C(c2ccc(-c3ccccc3)c(F)c2)C[C@@H]2CC[C@H]1N2C(=O)NC1CCCCC1,18µM*,?,0,0%,-9%,?
